Laboratory results taken from PubChem BioAssay.
The source made the active and inactive calls. Unless noted, the rule behind the calls is not given here.

How the values were obtained:
[1] = system: Wnt5a (protein binding on small-molecule microarray); assay: small molecules binding Wnt5a protein – biophysical, small-molecule microarray, 635/667 nm fluorescence, primary screen (AID 1142); details: 635 nm fluorescence, higher = more signal;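 note: fluorescence read at 667 nm with signal to noise per printed feature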
[2] = ATP-based viability of Huh7 replicon cells – cell-based, CellTiter-Glo luminescence, basal, 48 h, cytotoxicity control for HCV replication inhibitor project, primary screen (AID 1143); details: higher = more signal, called active from +8 up or from −8 down;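 note: Huh7 hepatoma cells carrying a hepatitis C replication reporter with no stimulus; test concentration not given here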
[3] = Pseudomonas biofilm growth suppression – PAO1 strain, BacTiter-Glo luminescence, LB-PBS, primary screen (AID 1144); details: P. aeruginosa PAO1 biofilm, 12 h, higher = more signal
[4] = basal CRE-LacZ reporter activity in PC12 – cell-based, unstimulated, primary screen (AID 1145); details: no forskolin, luminescence, 4.5 h, higher = more signal, called active from +8 up or from −8 down
[5] = forskolin-driven CRE-LacZ activity in PC12 – cell-based, CRE-LacZ reporter, forskolin-stimulated, primary screen (AID 1146); details: luminescence, 4.5 h, higher = more signal, called active from +8 up or from −8 down;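 note: PC12 cells with 6xCRE LacZ reporter stimulated by forskolin 10 µM; beta-galactosidase reporter signal reflecting CREB driven transcription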
[6] = biological target: Streptavidin (Streptomyces avidinii) (UniProt P22629); assay: compounds binding control protein streptavidin – biophysical, small-molecule microarray, 635/667 nm fluorescence, artefact control for SMM compound annotation, primary screen (AID 1147); details: higher = more signal;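 note: signal reflects streptavidin binding to arrayed compounds as a control protein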
[7] = probe aInhba binding on compound microarray – biochemical, small-molecule microarray, 635/667 nm fluorescence, primary screen (AID 1148); details: higher = more signal;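 note: score merges 667nm spot fluorescence with signal-to-noise for antibody binding to printed compounds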
Torsin-1A (Homo sapiens) [8] = biological target: Torsin-1A (Homo sapiens) (UniProt O14656); assay: TOR1A wild-type binding on microarray – cell lysate, small-molecule microarray, lysate, 635/667 nm, primary screen (AID 1149); details: COS7 hTOR1A-WT lysate, 635 nm fluorescence, higher = more signal
Torsin-1A (Homo sapiens) [9] = biological target: Torsin-1A (Homo sapiens) (UniProt O14656); assay: torsin A mutant lysate binding on microarrays – cell lysate, small-molecule microarray, COS7 lysate, 635/667 nm fluorescence, primary screen (AID 1150); details: COS7 hTOR1A mutant lysate, 635 nm fluorescence, higher = more signal;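 note: score pools 667 nm emission and signal to noise measuring lysate protein binding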
[10] = system: Sonic hedgehog protein (Shh); assay: Sonic hedgehog microarray binding compounds – biochemical, small-molecule microarray, 635/667 nm fluorescence, primary screen (AID 1151); details: 635 nm fluorescence, higher = more signal;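 note: Shh protein binding to compounds spotted on small-molecule microarray slides; score combines spot fluorescence intensity with signal-to-noise across triplicate slides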
[11] = optical density shifts of acrAB sulA E. coli – strain DRC41, OD650, 48 h, E. coli filamentation inducer project, primary screen (AID 1152); details: higher = more signal, called active from +8 up or from −8 down;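 note: E. coli MC1000 strain DRC41 lacking acrAB efflux pump and sulA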
[12] = probe aLefty1 binding on compound microarray – biochemical, small-molecule microarray, 635/667 nm fluorescence, primary screen (AID 1153); details: higher = more signal;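 note: score merges spot fluorescence with signal-to-noise ratio from the scanned slide images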
[13] = plasmodial surface anion channel blockers, osmotic lysis – cell-based, P. falciparum Indochina, OD700, 1 h, primary screen (AID 1154); details: P. falciparum Indochina infected RBC osmotic lysis, higher = more signal, called active from +8 up or from −8 down
[14] = plasmodial surface anion channel blockers, osmotic lysis – cell-based, P. falciparum Indochina, OD700, 2 h, primary screen (AID 1155);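 note: lysis reports solute entry through the parasite surface anion channel PSAC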; details: P. falciparum Indochina infected erythrocytes, higher = more signal, called active from +8 up or from −8 down
[15] = changes in parasitized red cell lysis, either direction – P. falciparum Indochina, OD700, 3 h, PSAC antagonist project, primary screen (AID 1156); details: P. falciparum-infected erythrocytes, osmotic lysis, higher = more signal, called active from +8 up or from −8 down
[16] = plasmodial surface anion channel blockers, osmotic lysis – cell-based, P. falciparum Indochina, OD700, 18 h, primary screen (AID 1157); details: P. falciparum Indochina infected erythrocytes, osmotic lysis OD700, 18 h; higher = more signal, called active from +8 up or from −8 down
[17] = S6 kinase pathway phospho-S6 level changes – cell-based, A549, cytoblot, luminescence, serum-stimulated, primary screen (AID 1158); details: 5 h, higher = more signal;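 note: serum-stimulated A549 lung adenocarcinoma cells; signal is phosphorylated S6 detected by cytoblot immunostaining with HRP secondary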
[18] = biological target: NADPH oxidase 2 (Homo sapiens) (UniProt P04839); assay: compounds shifting NOX2 Amplex Red fluorescence – cell-based, HEK293-NOX2, PMA-stimulated, NOX inhibitor project, primary screen (AID 1159); details: 45 min, higher = more signal, called active from +8 up or from −8 down; note: test concentration not given here
[19] = biological target: NADPH oxidase 4 (Homo sapiens) (UniProt Q9NPH5); assay: compounds shifting NOX4 Amplex Red fluorescence – cell-based, HEK293-NOX4, tetracycline-induced, NOX inhibitor project, primary screen (AID 1160); details: HEK293-NOX4, Amplex Red H2O2 fluorescence, 45 min; higher = more signal, called active from +8 up or from −8 down
[20] = biological target: NADPH oxidase 5 (Homo sapiens) (UniProt Q96PH1); assay: compounds shifting NOX5 Amplex Red fluorescence – cell-based, HEK293-NOX5, NOX inhibitor project, primary screen (AID 1161); details: HEK293-NOX5, ionomycin, 45 min, higher = more signal
NADPH oxidase 5 (Homo sapiens), sequence (Q96PH1 whole entry, looked up): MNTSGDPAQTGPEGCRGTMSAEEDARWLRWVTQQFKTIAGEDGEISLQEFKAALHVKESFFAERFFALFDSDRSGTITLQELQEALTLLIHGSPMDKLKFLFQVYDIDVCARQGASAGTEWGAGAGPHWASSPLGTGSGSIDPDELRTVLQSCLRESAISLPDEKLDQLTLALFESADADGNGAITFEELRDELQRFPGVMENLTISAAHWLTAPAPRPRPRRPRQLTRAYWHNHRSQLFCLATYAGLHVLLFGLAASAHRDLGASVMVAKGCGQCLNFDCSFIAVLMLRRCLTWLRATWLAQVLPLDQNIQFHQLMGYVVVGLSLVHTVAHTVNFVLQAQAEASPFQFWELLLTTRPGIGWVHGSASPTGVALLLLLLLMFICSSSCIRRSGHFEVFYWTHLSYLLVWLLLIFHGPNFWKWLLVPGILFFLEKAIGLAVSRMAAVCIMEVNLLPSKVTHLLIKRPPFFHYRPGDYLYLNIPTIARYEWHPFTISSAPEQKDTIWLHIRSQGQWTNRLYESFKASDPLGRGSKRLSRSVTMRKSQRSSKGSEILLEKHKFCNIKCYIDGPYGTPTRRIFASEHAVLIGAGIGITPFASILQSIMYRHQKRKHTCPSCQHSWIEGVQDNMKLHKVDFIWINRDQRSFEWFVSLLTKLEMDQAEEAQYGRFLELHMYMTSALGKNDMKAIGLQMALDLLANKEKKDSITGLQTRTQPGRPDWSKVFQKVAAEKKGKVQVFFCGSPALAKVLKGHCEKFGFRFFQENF

NADPH oxidase 2 (Homo sapiens), sequence (P04839 whole entry, looked up): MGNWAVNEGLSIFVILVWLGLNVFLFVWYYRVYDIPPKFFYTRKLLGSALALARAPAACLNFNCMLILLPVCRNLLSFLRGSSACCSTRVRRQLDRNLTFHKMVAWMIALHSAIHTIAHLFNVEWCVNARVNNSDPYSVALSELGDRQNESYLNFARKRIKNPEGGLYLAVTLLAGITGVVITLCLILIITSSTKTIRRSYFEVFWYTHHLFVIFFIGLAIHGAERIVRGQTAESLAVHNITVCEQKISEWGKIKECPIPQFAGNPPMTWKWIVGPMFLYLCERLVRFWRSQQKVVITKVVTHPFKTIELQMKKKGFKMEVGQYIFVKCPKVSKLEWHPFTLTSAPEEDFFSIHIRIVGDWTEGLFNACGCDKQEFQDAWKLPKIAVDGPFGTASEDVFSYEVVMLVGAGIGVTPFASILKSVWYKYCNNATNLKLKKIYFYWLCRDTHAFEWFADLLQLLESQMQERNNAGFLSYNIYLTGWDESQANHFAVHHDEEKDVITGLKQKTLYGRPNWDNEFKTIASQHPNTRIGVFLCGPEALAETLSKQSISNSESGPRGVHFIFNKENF
Torsin-1A (Homo sapiens), sequence (O14656 whole entry, looked up): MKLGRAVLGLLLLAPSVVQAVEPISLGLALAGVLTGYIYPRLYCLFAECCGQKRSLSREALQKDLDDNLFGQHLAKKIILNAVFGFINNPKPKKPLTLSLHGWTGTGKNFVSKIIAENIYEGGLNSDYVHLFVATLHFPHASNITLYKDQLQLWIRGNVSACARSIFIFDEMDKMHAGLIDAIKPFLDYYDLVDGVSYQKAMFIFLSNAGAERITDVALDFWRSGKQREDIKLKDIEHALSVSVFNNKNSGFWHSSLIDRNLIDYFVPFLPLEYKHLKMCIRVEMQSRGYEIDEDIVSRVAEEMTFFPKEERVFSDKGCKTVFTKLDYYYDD
Streptavidin (Streptomyces avidinii), sequence (P22629 whole entry, looked up): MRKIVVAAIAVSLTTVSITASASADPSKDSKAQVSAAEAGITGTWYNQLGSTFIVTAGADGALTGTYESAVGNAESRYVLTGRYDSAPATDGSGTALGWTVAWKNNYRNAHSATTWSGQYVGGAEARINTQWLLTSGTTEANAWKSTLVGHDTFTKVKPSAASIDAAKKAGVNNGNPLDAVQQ
NADPH oxidase 4 (Homo sapiens), sequence (Q9NPH5 whole entry, looked up): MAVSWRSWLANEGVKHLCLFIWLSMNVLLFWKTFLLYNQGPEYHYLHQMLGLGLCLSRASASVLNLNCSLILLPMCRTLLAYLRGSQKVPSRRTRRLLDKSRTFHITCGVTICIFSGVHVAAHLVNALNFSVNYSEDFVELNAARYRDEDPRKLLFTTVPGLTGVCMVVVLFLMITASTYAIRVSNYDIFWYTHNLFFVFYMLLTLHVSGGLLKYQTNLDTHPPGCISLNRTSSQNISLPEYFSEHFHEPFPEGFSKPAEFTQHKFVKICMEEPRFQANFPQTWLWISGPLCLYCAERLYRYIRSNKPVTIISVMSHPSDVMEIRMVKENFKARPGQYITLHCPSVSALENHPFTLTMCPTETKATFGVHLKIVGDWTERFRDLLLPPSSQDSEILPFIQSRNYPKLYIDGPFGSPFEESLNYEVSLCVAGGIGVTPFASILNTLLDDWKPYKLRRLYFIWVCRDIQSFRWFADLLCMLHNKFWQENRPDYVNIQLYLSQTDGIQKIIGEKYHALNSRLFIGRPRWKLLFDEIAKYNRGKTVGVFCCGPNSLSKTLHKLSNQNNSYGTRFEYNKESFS

SMILES	composite z-score [1]	z-score [2]	z-score [3]	z-score [4]	z-score [5]	composite z-score [6]	composite z-score [7]	composite z-score (Torsin-1A (Homo sapiens) [8])	composite z-score (Torsin-1A (Homo sapiens) [9])	composite z-score [10]	z-score [11]	composite z-score [12]	z-score [13]	z-score [14]	z-score [15]	z-score [16]	z-score [17]	z-score [18]	z-score [19]	z-score [20]
COC(=O)[C@@]1(Cc2ccccc2)[C@H]2c3cc(C(=O)N(C)C)n(Cc4ccc(C(F)(F)F)nc4)c3C[C@H]2CN1C(=O)c1ccccc1	0.598	-1.94 (inactive)	-0.0691 (inactive)	-0.189 (inactive)	0.484 (inactive)	2.08	0.433	0.167	0.511	-0.561	-1.64 (inactive)	1.1	1.5 (inactive)	0.234 (inactive)	1.3 (inactive)	0.715 (inactive)	0.184	0.0745 (inactive)	-1.31 (inactive)	-3.12
O=C1[C@H]2C=C(I)[C@H](C[C@@H]2c2ccccc2)[C@@]12CO2	-0.303	-0.496 (inactive)	0.686 (inactive)	0.849 (inactive)	1.31 (inactive)	-0.144	-0.0762	-0.114	-0.153	0.147	-1.76 (inactive)	-0.15	0.613 (inactive)	0.0069 (inactive)	0.402 (inactive)	-0.0396 (inactive)	-0.164	-0.66 (inactive)	0.265 (inactive)	-0.666
COC(=O)[C@]1(Cc2ccccc2)N=C(c2ccc(OCCCO)cc2)O[C@@H]1c1ccccc1CN=[N+]=[N-]	0.239	-5.39 (inactive)	-1.19 (inactive)	2.31 (inactive)	-1.5 (inactive)	-0.304	0.233	-0.133	0.104	0.895	-1.03 (inactive)	0.25	27.2 (active)	24.7 (active)	0.765 (inactive)	4.7 (inactive)	0.614	-4.51 (inactive)	-1.36 (inactive)	-2.36
COCCCNC(=O)[C@@]1(CCC(=O)OC(C)(C)C)COC(c2ccc(OCCCO)cc2)=N1	0.23	-1.7 (inactive)	-0.126 (inactive)	0.195 (inactive)	0.706 (inactive)	0.905	0.204	0.589	1.4	-0.98	0.42 (inactive)	0.205	23.6 (active)	4.91 (inactive)	0.873 (inactive)	0.766 (inactive)	-0.169	-2.51 (inactive)	0.195 (inactive)	-0.0784
CCCCC(O)C1C=CC2C(=O)N(c3ccccc3)C(=O)C2N1Nc1ccccc1 (stereo not given)	-0.152	0.564 (inactive)	-0.279 (inactive)	0.257 (inactive)	0.875 (inactive)	0.682	0.0278	-0.0483	0.0691	-1.35	-0.274 (inactive)	0.139	4.52 (inactive)	0.786 (inactive)	-0.196 (inactive)	1.17 (inactive)	-0.439	-1.17 (inactive)	-2.93 (inactive)	-2.06
Cc1ccc(S[C@]2(C(=O)NC(C)C)CC(=O)N(C3CCCCC3)[C@@H]2c2ccc(CO)cc2I)cc1	0.0335	-3.94 (inactive)	-1.17 (inactive)	-0.608 (inactive)	0.74 (inactive)	1.46	-0.0589	1.21	2.76	1.95	0.497 (inactive)	-0.0564	6.28 (inactive)	1.47 (inactive)	1.18 (inactive)	0.916 (inactive)	-0.052	0.877 (inactive)	0.292 (inactive)	1.89
O=C1C2C=CC(C(O)c3cccs3)N(Nc3ccc([N+](=O)[O-])cc3)C2C(=O)N1c1ccccc1 (stereo not given)	0.0001	0.0886 (inactive)	0.461 (inactive)	-0.685 (inactive)	-0.275 (inactive)	0.46	-0.0791	-0.236	0.303	-0.441	-0.46 (inactive)	-0.105	8.61 (active)	1.43 (inactive)	1.75 (inactive)	0.753 (inactive)	-0.772	-0.437 (inactive)	-2.75 (inactive)	-1.55
C=C(CCCC)/C(=C/C[C@H](OC(=O)c1ccncc1)c1cccc(OCCO)c1)c1cnc2ccccc2c1	0.24	-1.58 (inactive)	0.124 (inactive)	2.6 (inactive)	0.256 (inactive)	0.905	0.0155	0.947	0.706	1.78	-0.639 (inactive)	0.0429	23.9 (active)	7.01 (inactive)	1.5 (inactive)	1.26 (inactive)	-0.282	-0.777 (inactive)	-0.293 (inactive)	-1.82
COCCOC(=O)N1C(=O)[C@@]2(c3cc(C#Cc4ccc(OC)cc4)ccc31)[C@H](c1ccc(OCCO)cc1)N1[C@H](c3ccccc3)[C@H](c3ccccc3)OC(=O)[C@H]1[C@@H]2C(=O)NC[C@H](O)c1ccccc1	0.316	-1.07 (inactive)	-0.367 (inactive)	-0.463 (inactive)	0.003 (inactive)	0.769	0.0301	0.677	0.603	1.5	-0.0906 (inactive)	0.257	4.14 (inactive)	2.07 (inactive)	0.0276 (inactive)	1.24 (inactive)	-0.539	1.27 (inactive)	0.708 (inactive)	1.11
COCCOC(=O)N1C(=O)[C@@]2(c3cc(C#CCC(C(=O)OC)C(=O)OC)ccc31)[C@H](C(=O)Nc1nc3ccccc3s1)[C@H]1C(=O)O[C@H](c3ccccc3)[C@H](c3ccccc3)N1[C@@H]2c1ccc(O)cc1	0.624	-0.869 (inactive)	0.446 (inactive)	-1.14 (inactive)	0.316 (inactive)	1.27	0.326	0.391	0.0756	1.84	0.0976 (inactive)	0.786	1.3 (inactive)	0.575 (inactive)	-0.0813 (inactive)	0.751 (inactive)	-0.0525	1.59 (inactive)	-1.11 (inactive)	0.755
COc1cc(C(O)C2C=CC3C(=O)N(c4ccccc4)C(=O)C3N2Nc2ccccc2)cc(OC)c1OC (stereo not given)	0.575	-0.685 (inactive)	-0.983 (inactive)	-0.322 (inactive)	0.226 (inactive)	1.39	0.38	-0.327	-0.0996	-0.277	-0.915 (inactive)	0.501	26.2 (active)	12.1 (active)	1.18 (inactive)	1.73 (inactive)	-0.817	-1.61 (inactive)	-3.49 (inactive)	-3.2
C=C(COC)C(=O)CC[C@@H](OC(=O)c1ccccc1-c1ccccc1C(=O)O)c1ccc(OCCO)cc1	0.238	-0.043 (inactive)	-0.147 (inactive)	0.727 (inactive)	1.36 (inactive)	-0.986	0.0018	-0.0281	1.15	1.86	-0.172 (inactive)	0.712	10.8 (active)	0.971 (inactive)	0.489 (inactive)	0.381 (inactive)	-0.528	0.849 (inactive)	-0.245 (inactive)	-1.32
COc1ccc(C#Cc2ccc3c(c2)[C@]2(C(=O)N3)[C@H](C(=O)O)[C@H]3C(=O)O[C@H](c4ccccc4)[C@H](c4ccccc4)N3[C@@H]2c2ccccc2OCCO)cc1	0.119	-5.87 (inactive)	-1.75 (inactive)	1.43 (inactive)	4.81 (inactive)	0.904	-0.413	0.65	0.643	1.63	0.987 (inactive)	-0.707	-0.357 (inactive)	-0.566 (inactive)	-10.3 (active)	-2.29 (inactive)	1.56	2.09 (inactive)	-0.415 (inactive)	-2.32
O=C1C=C(c2ccccc2)C(=O)C2=C1CC([C@H]1Oc3ccccc3S(=O)(=O)N3CCC[C@@H]13)=CC2	-0.0842	-6.3 (inactive)	0.497 (inactive)	4.67 (inactive)	20.1 (active)	0.429	-0.235	-0.295	-0.495	-0.0231	-0.0139 (inactive)	-0.101	2.36 (inactive)	0.445 (inactive)	-0.299 (inactive)	0.0841 (inactive)	-0.154	-0.368 (inactive)	-3.24 (inactive)	-2.66
COCCOC(=O)N1C(=O)[C@@]2(c3cc(C#CCC(C(=O)OC)C(=O)OC)ccc31)[C@H](c1ccc(O)cc1)N1[C@H](c3ccccc3)[C@H](c3ccccc3)OC(=O)[C@H]1[C@@H]2C(=O)Nc1nc2ccccc2s1	0.553	-1.48 (inactive)	0.164 (inactive)	-0.195 (inactive)	-0.521 (inactive)	0.633	0.221	0.533	0.479	1.77	0.306 (inactive)	0.251	2.75 (inactive)	0.666 (inactive)	0.34 (inactive)	0.802 (inactive)	-0.286	1.1 (inactive)	-1.09 (inactive)	0.698
CCCc1cc2c(n1CCc1ccc(Cl)cc1)C(C)C1CN(C(=O)c3ccccc3)C(C)(C(=O)OC)C21 (stereo not given)	0.689	-3.68 (inactive)	0.188 (inactive)	1.16 (inactive)	4.57 (inactive)	1.93	-0.0736	-0.103	0.947	-0.264	-2.41 (inactive)	0.268	2.24 (inactive)	0.322 (inactive)	2.8 (inactive)	0.347 (inactive)	0.0928	-2.06 (inactive)	-7.6 (inactive)	-5.16
